Assay outcomes from PubChem BioAssay.
In the library only some 12% were active in any assay of this set; here they are far more common.
BAZ2B inh: qHTS Assay for Inhibitors of BAZ2B | 360,000 tested, 4.4% active | Potency, µM (titrated, usually from 114 µM), without a hit: at the top dose activity change, negative = inhibition, usual class: inhibitors | Bromodomain adjacent to zinc finger domain protein 2B (Homo sapiens), Q9UIF8 | AlphaScreen BAZ2B-H3K14Ac peptide displacement; further: on the % scale 0 is the no-effect control and ±100 the full control effect; nearly all actives have a fitted effect of over 60% in size
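Compounds, titrated to a top concentration of 110 uM, were incubated 30 min at room temperature with preformed BAZ2B/acetyl-K14 H3 peptide complex (50 nM each). Proximity signal was measured by AlphaScreen after 20 min with beads.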
HP1b chromo inh: HTS for Inhibitors of HP1-beta Chromodomain Interactions with Methylated Histone Tails | Chromobox protein homolog 1 (Homo sapiens), P83916 | AlphaScreen HP1-beta / biotin-H3K9me3 peptide binding | Potency, µM (top dose mostly 114 µM), for inactives: at the top dose activity change, negative = inhibition, usual class: inhibitors | 390,000 tested, 0.56% active | AID 540317, 2011; further: nearly all actives have a fitted effect of over 70% in size
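AlphaScreen: HP1-beta (50 nM) preformed 30 min with biotin-H3(1-18)K9me3 peptide (50 nM) in PBS pH 7.4, 0.01% Tween-20. Compound added for 30 min at RT, then streptavidin donor/nickel chelate acceptor beads (10 ug/mL) for 30 min.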
JMJD2A Tudor inh: qHTS Assay for Inhibitors of JMJD2A-Tudor Domain; Lysine-specific demethylase 4A (Homo sapiens), O75164; AlphaScreen JMJD2A-Tudor / H3K4me3 peptide binding; Potency, µM (highest dose often 114 µM), for the others: at the top dose activity change, negative = inhibition, actives largely listed as inhibitors; 390,000 tested, 4.4% active; AID 504339, 2011; further: on the % scale 0 is the no-effect control and ±100 the full control effect; nearly all actives have a fitted effect of over 50% in size
Target sequence (O75164 whole entry, looked up, the tested form may be a part): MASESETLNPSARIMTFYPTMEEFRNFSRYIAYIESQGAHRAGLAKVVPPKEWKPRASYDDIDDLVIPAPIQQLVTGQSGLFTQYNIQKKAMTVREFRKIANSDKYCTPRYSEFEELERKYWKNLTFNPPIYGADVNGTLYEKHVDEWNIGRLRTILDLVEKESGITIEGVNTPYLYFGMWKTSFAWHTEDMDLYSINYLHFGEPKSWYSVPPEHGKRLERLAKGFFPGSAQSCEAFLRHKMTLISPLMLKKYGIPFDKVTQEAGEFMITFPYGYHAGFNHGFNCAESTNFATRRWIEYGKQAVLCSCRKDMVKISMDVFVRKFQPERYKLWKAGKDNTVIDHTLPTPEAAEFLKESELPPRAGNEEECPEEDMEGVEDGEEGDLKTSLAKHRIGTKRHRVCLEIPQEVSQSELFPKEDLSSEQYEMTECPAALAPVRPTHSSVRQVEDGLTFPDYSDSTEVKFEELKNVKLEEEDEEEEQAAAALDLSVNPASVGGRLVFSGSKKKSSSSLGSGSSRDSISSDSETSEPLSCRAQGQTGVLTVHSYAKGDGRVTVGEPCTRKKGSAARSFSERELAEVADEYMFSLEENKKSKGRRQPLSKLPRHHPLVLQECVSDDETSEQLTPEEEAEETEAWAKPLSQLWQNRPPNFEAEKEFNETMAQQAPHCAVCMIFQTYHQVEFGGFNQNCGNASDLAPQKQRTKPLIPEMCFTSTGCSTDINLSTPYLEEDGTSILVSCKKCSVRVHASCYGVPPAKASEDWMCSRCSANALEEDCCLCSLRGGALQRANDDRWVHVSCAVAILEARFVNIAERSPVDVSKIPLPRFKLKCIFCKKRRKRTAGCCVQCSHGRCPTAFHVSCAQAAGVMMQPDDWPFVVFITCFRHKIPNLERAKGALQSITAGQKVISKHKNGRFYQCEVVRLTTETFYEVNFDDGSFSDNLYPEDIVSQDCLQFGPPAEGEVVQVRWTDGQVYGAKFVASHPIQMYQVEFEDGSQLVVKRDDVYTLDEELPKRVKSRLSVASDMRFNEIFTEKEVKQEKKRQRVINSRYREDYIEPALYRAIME
PLK1 PBD block: qHTS for Inhibitors of PLK1-PDB (polo-like kinase 1 - polo-box domain): Primary Screen. Serine/threonine-protein kinase PLK1 (Homo sapiens), P53350. 360,000 tested, 2.8% active. Potency, µM, without a hit: max response, negative = inhibition, hits mostly inhibitors. AID 720504, 2013. Plk1 PBD binding of FITC phosphopeptide, fluorescence polarization; further: series mostly up to about 57 µM; on the % scale 0 is the no-effect control and ±100 the full control effect; nearly all actives have a fitted effect of over 65% in size
G9a inh: qHTS Assay for Inhibitors of Histone Lysine Methyltransferase G9a | 350,000 tested, 8.8% active | Histone-lysine N-methyltransferase EHMT2 (Homo sapiens), Q96KQ7 | G9a H3K9 monomethylation, AlphaScreen, 2 h | Potency, µM (top dose mostly 102 µM), for the others: at the top dose activity, negative = inhibition, hits mostly inhibitors; further: on the % scale 0 is the no-effect control and ±100 the full control effect; nearly all actives have a fitted effect of over 75% in size
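Using a bead-based AlphaScreen, monomethylated H3K9 product from 2 h room-temperature reactions (G9a 20 nM, peptide 500 nM, SAM 20 uM) was detected with 0.5 ug/mL rabbit anti-H3K9me1 antibody.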
Sfp inh: qHTS Assay for Inhibitors of Bacillus subtilis Sfp phosphopantetheinyl transferase (PPTase); 310,000 tested, 3.5% active; 4'-phosphopantetheinyl transferase ffp (Bacillus subtilis), Q9F4F7; Potency, µM, for the others: largest response in the series, negative = inhibition, actives largely listed as inhibitors; AID 1490, 2009; Biochemical Sfp PPTase activity, qHTS;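 further: the enzyme is Sfp with the accession as filed and its product quenches rhodamine fluorescence; 0% = enzyme reaction without inhibitor and -100% = no enzyme wells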
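Sfp 15 nM + cpd, 15 min RT; start w/ rhodamine-CoA 5 uM, BHQ-2-YbbR 12.5 uM (final); 50 mM Hepes pH 7.6, 10 mM MgCl2, 0.01% NP-40, 0.01% BSA; read 525/598 nm at 0 and 30 min.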
* marks the source's active call; other numbers are inactive results; ? = inconclusive; . = not tested or not shown; ! = not confirmed by another sample; [ ] = another dose, or the depositor's remark. The call rests on the fitted dose curve; in most records, active means well fitted curve in the direction sought with a large enough effect; inconclusive means small, poorly fitted or top-dose-only effect, or another doubt; inactive means no such curve, though single readings can be large; an effect the other way counts as inactive or inconclusive. Potency means the concentration at half of the fitted maximal effect.

SMILES	BAZ2B inh	HP1b chromo inh	JMJD2A Tudor inh	PLK1 PBD block	G9a inh	Sfp inh
C=CCc1cccc(/C=N/NC(=O)CCC(=O)Nc2ccc(C)cc2)c1O	-1.8%	38.8%	6.0%	-0.3%	30.4%[59 µM]	32.5%
CC1=C(C(=O)N2CCN(c3ccccc3)CC2)C2(CCCCC2)OC1=O	-16.6%	33.1%	-10.8%	.	-18.3%[59 µM]	.
CCCCC(=O)Nc1nc(C)c(-c2csc(Nc3cc(OC)ccc3OC)n2)s1	?	?	?	-16.6%	?	-1.0%
Nc1nonc1-n1nnc(C(=O)N/N=C/c2ccc(Cl)cc2Cl)c1CN1CCCCC1	-4.7%	53.0%	-6.4%	-0.4%	35.5µM*	22.0%
COC(=O)[C@@H]1ON2OCC(C)=C3CCCC[C@@]32[C@H]1C(=O)OC	.	.	.	-2.2%	.	.
CCCn1c(/C=C/c2ccccc2)nc2ccccc21	156.5%	169.6%	110.3%	-0.5%	71.1%[59 µM]	?
O=[N+]([O-])c1cc(C(F)(F)F)cc([N+](=O)[O-])c1NN=C1CCCCC1	11.2µM*	20µM*	22.4µM*	?	10µM*	?
O=C(NCCCN1CCN(c2ccc(F)cc2)CC1)c1ccc2nc(Cc3ccccc3)oc2c1	31.6µM*	-8.6%[57 µM]	?	.	-37.8%[59 µM]	.
Cc1cc(C)nc(SCc2nc3ccccc3n2C)n1	-5.5%	61.1%	-3.2%	-3.1%	-27.7%	2.4%
CC1=CS(=O)(=O)CC1Sc1nc(C)n[nH]1 (stereo unspecified)	?	30.9%	-8.5%	-11.1%	50.1µM*	18.3%
COC(=O)c1cc2c(ccn2-c2ccc(F)cc2)n1C(C)C	?	?	?	2.2%	-7.8%[0.0925 µM]	-22.5%
Cc1ccc(C(=O)N2CCN(S(=O)(=O)c3ccccc3[N+](=O)[O-])CC2)o1	.	-7.4%	-31.3%	-15.7%	-44.4%	6.5%
ON=C1c2ccccc2-c2ccc(F)cc21	.	37.8%	-14.6%	-0.6%	.	.
Cc1ccc(CN2CCNC(=O)C2CC(=O)NCCCn2ncc3ccccc32)o1 (stereo unspecified)	-12.1%	15.6%	-20.0%	-2.6%	.	-10.7%
O=C(NCc1ccccc1)c1ccc(CSc2nc3cccnc3n2Cc2ccccc2F)cc1	22.4µM*	?	5.62µM*	.	3.55µM*	.
Cc1ccc(C)c(NC(=O)Cn2c(=O)n(-c3ccccc3C)c(=O)c3c2c2cc(C)ccc2n3C)c1	-5.8%	29.5%	-6.2%	.	-30.7%[59 µM]	.
CCc1ccc2oc(C(=O)NCCc3ccc(OC)c(OC)c3)cc(=O)c2c1	-3.5%	35.6%	-11.1%	.	-4.5%[59 µM]	.
C/C(=N\NS(=O)(=O)c1c(C)cc(C)cc1C)c1ccncc1	-4.0%	89.7%	-3.8%	-17.4%	8.91µM*	-19.5%
O=C(NCc1ccncc1)Nc1ccc2c(c1)OCO2	11.0%	16.5%	-29.2%	-13.6%	44.7µM*	-5.6%
O=c1cc(-c2ccc(O)c(O)c2)oc2cc(O)c([C@@H]3O[C@H](CO)[C@@H](O)[C@H](O)[C@H]3O)c(O)c12	.	10.9%	31.6µM*!	3.4%	.	?
COc1ccc(C2C(C#N)=C(N)Nc3nc4ccccc4n32)cc1 (stereo unspecified)	2.6%	14.9%	-11.0%	-9.0%	?	26.7%
CCc1ccc(NC(=O)c2sc3nc4n(c(=O)c3c2C)CCC4)cc1	-16.8%	21.2%[57 µM]	-16.1%	-1.2%	80.0%	-3.8%
Cc1c(Cl)cccc1NC(CC(=O)c1ccccc1)C(=O)OCC(=O)c1cccs1 (stereo unspecified)	7.4%	33.7%	-8.3%	-5.6%	35.5µM*	8.91µM*
Cc1c(S(=O)(=O)N2CCN(c3ccccc3)CC2)c(=O)n(C)c(=O)n1C	-19.2%	16.3%	-7.2%	-13.5%	?	11.6%
Cc1cc(C(=O)NCCN2C(=O)S/C(=C\c3cccs3)C2=O)ccc1[N+](=O)[O-]	-31.5%	16.3%	-14.0%	-15.6%	-13.4%[59 µM]	35.5µM*
SMILES	BAZ2B inh	HP1b chromo inh	JMJD2A Tudor inh	PLK1 PBD block	G9a inh	Sfp inh
O=C(c1ccco1)N1CCN(C(=O)c2ccccc2NS(=O)(=O)c2ccc(F)cc2)CC1	1.6%	34.3%	-14.1%	-13.1%	-37.8%	17.0%
O=C(CCc1ccc(Oc2cc([N+](=O)[O-])cc([N+](=O)[O-])c2)cc1)Nc1cccc(Cl)c1	?	?	-28.7%	-11.5%	8.91µM*	2.5%
c1ccc(-c2ncc3ccccn23)cc1	-36.7%	-4.4%	-28.5%	-7.6%	79.4µM*	15.8µM*
C/C(=N/NS(=O)(=O)c1ccc(C)c(C)c1)c1ccncc1	-8.1%	55.6%	-10.6%	-18.2%	-10.9%[0.501 µM]	10.8%
COc1cc(OC)cc(N(C(=O)c2ccco2)C(C(=O)NC2CCCC2)c2ccc(N(C)C)cc2)c1 (stereo unspecified)	?	-19.6%	?	2.6%	22.4µM*	5.6%
O=C1NC(=Nc2ccc(O)cc2)S/C1=C\C=C\c1ccco1	?	-7.6%	-8.1%[11.4 µM]	?	50.1µM*	-26.2%
CCn1c(NCc2ccc(OC)c(OC)c2)nc2ccccc21	-2.0%	29.3%	-3.8%	.	-42.3%[59 µM]	.
C#CCOCCOCCOCCNc1nc(N2CCN(C(=O)[C@H]([C@@H](C)CC)n3cc(CCC(=O)O)nn3)CC2)nc(N2CCN(C(=O)[C@H](CCCCN)n3cc(CC(C)O)nn3)CC2)n1 (stereo partly specified)	.	30.7%	?	-20.8%	.	.
CNC(=S)N1N=C(c2ccc(C)cc2)CC1c1ccc(N(C)C)cc1 (stereo unspecified)	10µM*	50.1µM*	31.6µM*	-9.3%	14.1µM*	?
CCOc1ccc(C(=O)/C=C/Nc2ccc(S(=O)(=O)Nc3onc(C)c3C)cc2)cc1	?	-10.9%	-23.0%[57.1 µM]	-27.2%	1.58µM*	?
Cc1cc2c(nc1C)CCCCN2C[C@H](C)O/N=C\[C@@H](C)[C@H](OCc1ccccc1)C(C)C	.	.	.	.	.	8.3%
Cc1ccc(-c2csc3ncnc(NCCN4CCOCC4)c23)cc1	-26.4%	32.3%	-8.2%	-5.0%	.	3.4%
S=C(Nc1ccccc1)Nc1ccccc1C#Cc1ccccc1	.	.	.	.	.	1.5%
O=[N+]([O-])c1cc(S(=O)(=O)N2CCCC2)ccc1NN=C1CCCCC1	-17.6%	1.8%	-23.6%	-4.6%	3.6%[59 µM]	10.1%
Cc1cccc(C(=O)Oc2ccc(/C=N/O)cc2)c1	-4.5%	51.3%	-1.3%	-6.3%	10µM*	-10.7%
COc1ccc(C(=O)/C=C/c2ccccc2)c(O)c1	44.7µM*	?	?	-21.9%	?	20µM*
C=CC[C@@H]1C=C[C@H](Oc2ccc(C)cc2)[C@H](COC(=O)NCc2cccc3ccccc23)O1	.	.	.	.	.	5.1%
Cn1c(=O)c2c(n3c4ccccc4nc13)NC(=O)CC2c1cccc(F)c1 (stereo unspecified)	1.3%	37.4%	-0.6%	.	1.6%[59 µM]	.
CC(=O)c1ccc(OCC(C)Oc2ccc(C#N)cc2)cc1 (stereo unspecified)	-5.2%	69.0%	18.4%	0.2%	6.4%[59 µM]	-10.0%
